# USP28 block – human USP28 deubiquitinase inhibition. 47,000 tested, 3% active. purified USP28, Ub-rhodamine cleavage fluorescence, 30 min. inhibition, % at 25 µM. Q96RU2
# USP17 block – human USP17-like deubiquitinase inhibition; purified USP17, Ub-rhodamine cleavage fluorescence, 3 h; 47,000 tested, 6.5% active; AID 1645855; inhibition, % at 50 µM; A8MUK1
# USP30 inh – blocks human USP30 ubiquitin-rhodamine cleavage | Q70CQ3 | purified USP30, Ub-rhodamine cleavage fluorescence | inhibition, % at 25 µM | 47,000 tested, 5.3% active | AID 1645860
# Target sequence (Q70CQ3 whole entry, looked up): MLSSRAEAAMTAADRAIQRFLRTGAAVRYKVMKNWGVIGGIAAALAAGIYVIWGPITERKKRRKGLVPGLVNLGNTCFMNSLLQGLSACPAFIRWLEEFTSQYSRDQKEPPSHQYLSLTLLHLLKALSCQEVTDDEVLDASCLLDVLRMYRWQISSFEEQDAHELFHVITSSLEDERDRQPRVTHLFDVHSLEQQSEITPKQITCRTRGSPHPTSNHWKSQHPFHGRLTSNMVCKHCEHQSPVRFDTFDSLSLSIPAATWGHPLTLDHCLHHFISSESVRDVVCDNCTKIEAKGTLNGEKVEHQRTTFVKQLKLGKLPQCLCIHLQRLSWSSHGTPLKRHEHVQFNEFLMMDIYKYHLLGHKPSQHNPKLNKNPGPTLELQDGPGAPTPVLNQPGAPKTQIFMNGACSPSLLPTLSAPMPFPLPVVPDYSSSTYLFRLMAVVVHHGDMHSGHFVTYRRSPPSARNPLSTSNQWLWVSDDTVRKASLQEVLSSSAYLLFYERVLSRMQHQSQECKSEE
# * marks the source's active call; other numbers are inactive results; i = inactive; · = no result given. Sampled rows, rich in hits. Any-hit rate of the full collection: about 11%. Cut-off read from the data, not from the text of the source: active = inhibition above about 30%; inactive = the rest.
SMILES,USP28 block,USP17 block,USP30 inh
CC1(C)Cc2c(sc3nc(SCc4ccc(Cl)c(Cl)c4)nc(N)c23)CO1,0,-5,-15
CN(C)CCCN(C(=O)c1cc2ccccc2oc1=O)c1nc2ccc(F)cc2s1,44*,55*,79*
CCc1ccc(NC(=O)c2ccc(SCCN3CCOCC3)nc2)cc1,6,13,8
CCN1CCN(c2nc(F)c3c(c2F)S(=O)(=O)CCN3Cc2ccccc2)CC1,7,10,-7
COc1ccc(-c2cc(-c3nnc(COC(=O)CC4CCCC4)o3)c3ccccc3n2)cc1OC,-4,3,-48
O=C(C1CCCC1)N1CCCC(c2nc(N3CCOCC3)ncc2-c2ccncc2)C1 (configuration not stated),-5,-1,-10
CCc1c(C2CCN(C(=O)NCc3cccc(OC)c3)CC2)noc1N,0,6,4
COc1ccccc1N1CCN(C(=O)c2snc(-c3ccncc3)c2N)CC1,0,-13,2
CC1CCC(NC(=O)C2CCN(C(=O)c3cc(-c4ccncc4)n[nH]3)CC2)CC1 (configuration not stated),13,17,25
CN1C(=O)COc2cc(-c3noc(C(=O)NCc4ccc(F)cc4)n3)ccc21,11,54*,76*
O=C(/C=C/c1cnc2ccccc2c1)NCc1ccccc1,17,50*,41*
COc1ccccc1CNC(=O)C1c2ccccc2C(=O)N1Cc1ccccc1C (configuration not stated),2,28,16
Cc1cc(=O)n2c3c(c4c(cc13)c(CO)cc(=O)n4C)OC2,23,85*,7
Cc1ccc(C(C)C)c(OCC(=O)Nc2ccc(S(=O)(=O)N3CCCCC3)cc2)c1,6,3,-15
CC(C)CN1C[C@@H]2OCC(=O)N(Cc3nccn3C)[C@@H]2C1,·,-33,·
Cc1ccc(C(=O)Nc2ncc3c(n2)CC(C)(C)CC3=O)cc1,12,20,37*
COc1ccc(CNC(=O)c2ccccc2NC(=O)c2ccc(F)cc2)cc1,13,·,13
O=C(CSc1nc2ccccc2[nH]1)Nc1cccc2c1OCCO2,41*,-18,-38
Cc1ccc(-c2ncc(C(=O)Nc3ccccc3Br)c(-c3ccncc3)n2)cc1,-153,-117,i
Cc1ccc(N(Cc2nnc(-c3ccc(Cl)cc3)o2)S(=O)(=O)c2ccc3c(c2)OCCO3)cc1,-27,-30,-117
Cc1nccn1Cc1nc(-c2cccc(C(F)(F)F)c2)no1,23,-1,5
CCN1CCCC1CN(Cc1cc2cc(OC)ccc2[nH]c1=O)C(=O)Nc1ccccc1Cl (configuration not stated),-30,49*,-54
Cc1ccc2cc(CCNC(=O)COc3ccc(Cl)cc3)c(=O)[nH]c2c1,1,37*,13
CSCS(=O)C[C@H](CO)NC(=O)/C=C/c1c(C)[nH]c(=O)[nH]c1=O (some centres not stated),0,-20,-5
Cc1ccccc1-c1cc(C(=O)Nc2ccc(Br)c(Br)c2)c2ccccc2n1,-2,-9,-25
SMILES,USP28 block,USP17 block,USP30 inh
N#Cc1ccccc1NC(=O)COC(=O)C(Cc1c[nH]c2ccccc12)NC(=O)c1ccc(Cl)cc1 (configuration not stated),5,14,-2
CNC(=O)c1cc2c(Cl)ccc3c2n1CCO3,3,-8,-2
COc1ccc(NC(=O)C2Oc3ccc(C)cc3NC2=O)cc1Cl (configuration not stated),26,75*,16
Cn1c(SCC(=O)Nc2ccc(N3CCOCC3)cc2)nnc1-c1ccco1,14,9,9
CC1CC(=O)c2cnc(NCC3CCCO3)nc2C1 (configuration not stated),16,20,13
COc1ccc(CC(=O)Nc2nonc2-c2ccc(C)cc2)cc1,12,26,11
O=C(Nc1ccccc1)N1CCN(c2cc(-c3ccncc3)[nH]n2)CC1,2,-11,0
Cc1nc(SCC(=O)Nc2ccc3c(c2)OCO3)c2oc3ccccc3c2n1,3,7,-14
COc1ccc(OC)c(CCNC(=O)c2ccc3c(=O)n4c(nc3c2)CCCC4)c1,14,12,17
O=C(CSc1nc2ccccc2[nH]1)N1CCN(Cc2ccc3c(c2)OCO3)CC1,11,-14,-55
Cc1ccc(-c2cc3c(N4CCCC(C(=O)NCc5ccccc5)C4)nccn3n2)c(C)c1 (configuration not stated),-57,-2,-135
O=C(Oc1ccc(-c2ccccc2)c(F)c1)c1cccc(Cl)c1Cl,-2,23,23
O=C(Cn1c(-c2nc(-c3ccccc3)no2)cccc1=O)Nc1ccccc1,7,34*,22
CC(=O)Nc1cccc(NC(=O)c2nc3ccccc3n(C)c2=O)c1,7,0,8
O=C(Nc1ccc2c(c1)OCCO2)c1cccc2nc3ccccc3nc12,30,41*,75*
CCCn1c(C2CC(=O)N(c3cccc(C)c3)C2)nc2ccccc21 (configuration not stated),16,6,24
COC1=CC(=O)c2c(O)c3c(c(C)c2C1=O)C[C@@]1(O)[C@H](O[C@H]2CC[C@H](O[C@H]4C[C@@](C)(O)[C@H](OC(=O)c5c(C)ccc(C)c5O)[C@H](C)O4)[C@@H](C)O2)C(=O)C(C(C)=O)=C(O)[C@@]1(O)C3=O,63*,22,-79
Cc1ccc2ncc(S(=O)(=O)c3ccccc3)c(NCc3ccccc3)c2c1,0,-7,10
COc1ccccc1C1CN2C(=O)CN(CCCn3ccnc3)C(=O)[C@]2(C)c2[nH]c3ccccc3c21 (some centres not stated),-12,-24,-30
O=C(CSc1nnc(-c2ccc3c(c2)OCCO3)o1)N1CCCc2ccccc21,14,-31,27
Cc1ccc(CNC(=O)CCc2nnc3c(=O)n(-c4cc(C)cc(C)c4)ccn23)cc1,7,24,-6
COc1cccc(O[C@@H]2C[C@@H](NC(=O)c3ccc(C)cn3)[C@H](O)[C@H]2O)c1,26,5,22
CCc1ccccc1N(C(=O)c1ccc2c(c1)OCCO2)C(C(=O)NCc1ccccc1)c1ccc(F)cc1 (configuration not stated),-32,-47,-86
CN(C(=O)c1ccc(C(=O)c2ccccc2)cc1)c1nnc(C23CC4CC(CC(C4)C2)C3)s1,21,18,33*
COc1cc(NC(=O)c2cc(-c3ccncc3)n(-c3ccccc3)n2)cc(OC)c1,40*,4,11
SMILES,USP28 block,USP17 block,USP30 inh
O=C(c1ccc(N2CCc3ccccc32)s1)N1CCC(N2CCCCC2)CC1,35*,46*,1
CCC1(C)Cc2c(sc3nc(SCC(=O)Nc4ccc(C(C)=O)cc4)nc(N)c23)CO1 (configuration not stated),5,63*,-2
COc1ccc(CCNC(=O)c2coc3ccccc3c2=O)cc1OC,4,29,11
CCN(CC)S(=O)(=O)c1ccc2oc(N(C(=O)c3ccc(F)cc3)c3ccc(OC)cc3)nc2c1,10,11,-2
COc1ccc(C(C)=O)cc1CC(=O)Nc1nc2ccccc2[nH]1,24,59*,21
CC(=O)Nc1ccc(S(=O)(=O)NCCn2c(C)cc3ccccc32)cc1,-36,34*,-162
CCc1cc(=O)n(CC(=O)NCc2ccc(F)cc2)c(N2CCOCC2)n1,6,22,31*
CC(=O)N1CCOc2ccc(S(=O)(=O)Nc3ccccc3F)cc21,3,-8,17
